Only some compounds are listed: those with a hit (about 5.7% of all), similar ones and a draw of the others.
L3MBTL1 inh: L3MBTL1 (human) inhibition | Q9Y468 | AlphaScreen L3MBTL1–H3K9me1 peptide binding | Potency, µM (top dose mostly 57.1 µM), for inactives: top-dose activity, negative = inhibition, usual class: inhibitors | actives 0.66% (n = 230,000) | AID 485360; also: potency is read from the fitted curve at half-maximal effect; % is scaled to controls: 0 for no effect and ±100 for the full control effect; nearly all actives have a fitted effect of over 60% in size
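Displacement of a biotinylated histone H3(1-15) peptide monomethylated at Lys9 (75 nM) from L3MBTL1 (50 nM) was measured by AlphaScreen after a 30 min room-temperature compound incubation; cefsulodin titration served as intraplate control.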
KDM4E inh: blocks human JMJD2E demethylase activity; B2RXH2; JMJD2E catalytic domain, FDH-coupled NADH fluorescence (FDH is formaldehyde dehydrogenase); Potency, µM (top dose mostly 57.1 µM), without a hit: at the highest dose activity change, negative = inhibition, most hits filed as inhibitors; actives 1.6% (n = 230,000); active = well fitted inhibition curve with a large enough effect, not every such curve was filed as active; inconclusive = small, poorly fitted or top-dose-only effect, or another doubt; inactive = no such curve, though single readings can be large or run the other way;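 also: potency is read from the fitted curve at half-maximal effect; 0% = wells with enzyme and -100% = buffer wells without enzyme; nearly all actives have a fitted effect of over 50% in size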
HP1b binding inh: inhibitors of HP1-beta chromodomain binding to methylated histone tails; P83916; AlphaScreen HP1-beta / biotin-H3K9me3 peptide binding; Potency, µM (series often up to 114 µM), for the others: at the top dose activity change, negative = inhibition, actives largely listed as inhibitors; actives 0.56% (n = 390,000); AID 540317; also: potency is read from the fitted curve at half-maximal effect; nearly all actives have a fitted effect of over 70% in size
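AlphaScreen: HP1-beta (50 nM) preformed 30 min with biotin-H3(1-18)K9me3 peptide (50 nM) in PBS pH 7.4, 0.01% Tween-20. Compound added for 30 min at RT, then streptavidin donor/nickel chelate acceptor beads (10 ug/mL) for 30 min.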
PI5P4K alpha inh: inhibitors of human PI5P4K alpha | PI5P4Kalpha enzyme, ADP-Glo luminescence, 60 min; stronger effect = lower value | actives 1.2% (n = 330,000) | AID 652105 | max response, %; active = max response of -50% or lower; inconclusive = between -30% and -50%; inactive = -30% or higher; also: value at the top dose of about 77 µM; % is scaled to controls: 0 for no effect and ±100 for the full control effect
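Controls without substrate or without enzyme flank wells where PI5P4Kalpha converts substrate using 5 microM ATP (final). Incubation lasts 60 minutes at room temperature; ADP formed is read by ADP-Glo luminescence.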
BAZ2B inh: BAZ2B (human) inhibition | Q9UIF8 | Potency, µM (highest dose often 114 µM), inactives show top-dose activity change, negative = inhibition, most hits filed as inhibitors | actives 4.4% (n = 360,000) | AlphaScreen BAZ2B-H3K14Ac peptide displacement | AID 504333; also: potency is read from the fitted curve at half-maximal effect; % is scaled to controls: 0 for no effect and ±100 for the full control effect; nearly all actives have a fitted effect of over 60% in size
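In this displacement format the biotinylated H3(5-23) peptide acetylated at Lys14 serves as ligand at 50 nM, with BAZ2B at 50 nM in PBS pH 7.4 containing 0.01% Tween-20. Donor and acceptor beads are 10 ug/mL final.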
JMJD2A Tudor inh: JMJD2A Tudor domain (human) inhibition; O75164; AlphaScreen JMJD2A-Tudor / H3K4me3 peptide binding; Potency, µM (titrated, usually from 114 µM), for the others: top-dose activity change, negative = inhibition, hits mostly inhibitors; actives 4.4% (n = 390,000); AID 504339; also: potency is read from the fitted curve at half-maximal effect; % is scaled to controls: 0 for no effect and ±100 for the full control effect; nearly all actives have a fitted effect of over 50% in size
* = called active by the depositor; ? = inconclusive; . = no result shown; [ ] = remark or other dose. Unless noted, calls follow the shape of the dose curve; as a rule, active = well fitted inhibition curve with a large enough effect; inconclusive = small, poorly fitted or top-dose-only effect; inactive = no such curve, though single readings can be large or run the other way.

SMILES	L3MBTL1 inh	KDM4E inh	HP1b binding inh	PI5P4K alpha inh	BAZ2B inh	JMJD2A Tudor inh
CCN(CC)CCCN=Cc1c(O)n(CCc2ccc(F)cc2)c(=O)[nH]c1=O	-2%	8%	11%	-15	-22%	-18%
Cn1cccc1/C=C1/C(=O)NC(=O)N(Cc2ccccc2)C1=O	-12%	-3%	10%	-66*	45µM*	-34%
CC(C)c1ccc(N2C(=O)NC(=O)/C(=C/C=C/c3ccco3)C2=O)cc1	?	-17%	-6%	-66*	?	?
COc1cc2c(cc1OC)[C@@H]1C(=O)c3ccc4c(c3OC1CO2)CC(C(C)C)O4 (stereo partly specified)	.	-7%	.	.	.	.
O=C(CSC1c2ccccc2-c2ccccc21)N/N=C/c1ccccc1O	.	25µM*	9%	.	8%	-16%
O=CN1CC2CC(C1)c1cccc(=O)n1C2 (stereo unspecified)	.	2%	.	.	.	.
O=C(NC1(C(F)(F)F)Oc2ccc(Cl)cc2O1)N1CCC2(CC1)OCCO2 (stereo unspecified)	.	16µM*	-5%	-2	79µM*	32µM*
Cc1ccc(CNC(=O)c2ccc(CSc3nc4ccncc4n3Cc3ccc(C)cc3)cc2)cc1	.	.	44%	.	10%	-17%
COc1cc2[nH]c(=O)n(CCCCCC(=O)N3CCN(c4cccc(C(F)(F)F)c4)CC3)c(=O)c2cc1OC	.	.	-2%	.	-13%	?
CCCCC(CC)CNCC(O)c1ccccc1 (stereo unspecified)	4%	?	-22%	-8	.	7.1µM*
COc1ccc2c(c1)/C(=C/c1cnc[nH]1)C(=O)N2	.	-1%	9%	-18	50µM*	-30%
O=C1NC(=S)NC(=O)C1c1ccccc1	.	.	?	?	.	50µM*
Oc1cc(O)c2c(c1)OC(c1cc(O)c(O)c(O)c1)C(O)C2 (stereo unspecified)	.	1.4µM*	.	.	.	.
CN1CCC(c2c[nH]c3ccccc23)C1 (stereo unspecified)	.	22µM*	13%	8	-27%	-15%
O=C(O)Cn1cc(/C=C2\C(=O)NC(=O)N(Cc3ccco3)C2=O)c2ccccc21	5µM*	?	-31%	?	71µM*	79µM*
CCC(C)n1c(O)c(/C=N/NC(=O)c2ccncc2)c(=O)[nH]c1=S (stereo unspecified)	-9%	?	48%	?	56µM*	?
CCCC[N+]12C3CC(C(CC)[C@H]1O)[C@@H]1C(O)C4(C[C@@H]12)c1ccccc1N(C)C34 (stereo partly specified)	.	-20%	.	.	.	.
CCC(=O)N1N=C(c2c(O)n(CCc3ccccc3)c(=O)[nH]c2=O)CC1c1ccc(OC)c(OC)c1 (stereo unspecified)	.	20µM*	31%	1	-6%	-22%
CN1C2CCC1/C(=C/c1ccccn1)C(=O)/C2=C\c1ccccn1	-1%	0%	-3%	-7	-24%	79µM*
COc1ccc(/C=C2/C(=O)N(c3ccccc3)N=C2C)cc1	.	.	50µM*	2	.	20µM*
c1cncc([C@H]2CCCCN2)c1	.	5%	.	.	.	.
COc1ccc2[nH]c(C)c(CCNCc3cc(OC)c(OC)c(OC)c3)c2c1	-19%	?	?	5	79µM*	2.8µM*
CC(=O)Nc1ccc(C2CN(C)CC2C(=O)c2ccc(Cl)cc2)cc1 (stereo unspecified)	-1%	-7%	6%	0	-19%	-20%
CCCc1nnc(NC(=O)CCC(=O)N2CCN(CCOC(c3ccccc3)c3ccccc3)CC2)s1	-12%	7%	1%	7	-37%	-29%
COc1cc(OC)c(OC)cc1CNCCc1cccc(F)c1	.	.	?	3	56µM*	7.9µM*
CN(C)C1C(=O)C(C(N)=O)=C(O)[C@@]2(O)C(=O)C3=C(O)c4c(O)cccc4[C@@](C)(O)C3[C@H](O)C12 (stereo partly specified)	.	2µM*	.	.	.	.
C=C1C([C@@]2(C)C(OC(C)=O)CC(=O)O[C@@](C)(COC(C)=O)C2CC(=O)OC)C(OC=O)C(OC(=O)C(OC(C)=O)C(C)CC)[C@]2(C)C(c3ccoc3)CC(=O)C12O (stereo partly specified)	.	-8%	.	.	.	.
CCN(CC)/[N+]([O-])=N/O	.	-10%	.	.	.	.
COc1ccccc1N1CCN(Cc2ccc(F)cc2)CC1	.	-6%	27%	3	-11%	-20%

Source: PubChem
